Bioassay records deposited in PubChem by National Center for Advancing Translational Sciences (NCATS).
G9a block: inhibitors of human histone lysine methyltransferase G9a; G9a H3K9 monomethylation, AlphaScreen, 2 h; Q96KQ7; Potency, µM (series often up to 102 µM), for the others: at the highest dose activity, negative = inhibition, hits mostly inhibitors; hit rate 8.8% among 350,000; also: % is scaled to controls: 0 for no effect and ±100 for the full control effect; nearly all actives have a fitted effect of over 75% in size
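Quantitative HTS format: methyltransferase activity on a biotin-tagged H3K9 peptide is measured by AlphaScreen, using a rabbit anti-monomethyl-H3K9 antibody with streptavidin donor and anti-IgG acceptor beads. Final levels are 20 nM enzyme, 500 nM peptide, 20 uM SAM; 2 h RT.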
L3MBTL1 inh: L3MBTL1 (human) inhibition. Q9Y468. AlphaScreen L3MBTL1–H3K9me1 peptide binding. Potency, µM (series often up to 57.1 µM), inactives show at the top dose activity, negative = inhibition, actives largely listed as inhibitors. hit rate 0.66% among 230,000; also: % is scaled to controls: 0 for no effect and ±100 for the full control effect; nearly all actives have a fitted effect of over 60% in size
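First, the protein-peptide complex forms for 30 min at room temperature (L3MBTL1 50 nM, biotinylated H3K9me1 peptide 75 nM). Next, compounds are pin-transferred and incubated 30 min. Finally, AlphaScreen beads are added and read after 30 min.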
Sfp PPTase inh: Sfp phosphopantetheinyl transferase inhibition; Potency, µM, inactives show largest response in the series, negative = inhibition, hits mostly inhibitors; Q9F4F7; Biochemical Sfp PPTase activity, qHTS; hit rate 3.5% among 310,000; AID 1490;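 also: the enzyme is Sfp with the accession as filed and its product quenches rhodamine fluorescence; 0% = enzyme reaction without inhibitor and -100% = no enzyme wells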
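With Hepes-Na pH 7.6 buffer containing 10 mM MgCl2, Sfp (15 nM) modified BHQ-2-YbbR (12.5 uM) using rhodamine-CoA (5 uM). Two reads 30 minutes apart at 525/598 nm yielded each well's rate.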
JMJD2A Tudor inh: inhibitors of human JMJD2A Tudor domain; O75164; AlphaScreen JMJD2A-Tudor / H3K4me3 peptide binding; Potency, µM (top dose mostly 114 µM), without a hit: at the top dose activity change, negative = inhibition, most hits filed as inhibitors; hit rate 4.4% among 390,000; AID 504339; also: % is scaled to controls: 0 for no effect and ±100 for the full control effect; nearly all actives have a fitted effect of over 50% in size
BAZ2B inh: blocks human BAZ2B. Q9UIF8. Potency, µM (doses to about 114 µM), for inactives: at the highest dose activity change, negative = inhibition, most hits filed as inhibitors. AlphaScreen BAZ2B-H3K14Ac peptide displacement. hit rate 4.4% among 360,000; also: % is scaled to controls: 0 for no effect and ±100 for the full control effect; nearly all actives have a fitted effect of over 60% in size
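Compounds, titrated to a top concentration of 110 uM, were incubated 30 min at room temperature with preformed BAZ2B/acetyl-K14 H3 peptide complex (50 nM each). Proximity signal was measured by AlphaScreen after 20 min with beads.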
HP1b chromo inh: HP1-beta chromodomain-methylated histone interaction inhibition; P83916; AlphaScreen HP1-beta / biotin-H3K9me3 peptide binding; Potency, µM (highest dose often 114 µM), for the others: at the top dose activity change, negative = inhibition, hits mostly inhibitors; hit rate 0.56% among 390,000; also: nearly all actives have a fitted effect of over 70% in size
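HP1-beta protein (50 nM final) preincubated 30 min at room temperature with biotinylated H3(1-18)K9me3 peptide (50 nM) in PBS pH 7.4, 0.01% Tween-20, then compound added for 30 min. AlphaScreen streptavidin donor/nickel chelate acceptor beads (10 ug/mL final), 30 min dark, luminescence read.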
* = called active by the depositor; ? = inconclusive; . = no result shown; ! = not confirmed by another sample; [ ] = another dose, or the depositor's remark. Only some compounds are listed: those with a hit (about 12% of all), similar ones and a draw of the others. Calls follow the shape of the dose curve; as a rule, active = well fitted curve in the direction sought with a large enough effect; inconclusive = small, poorly fitted or top-dose-only effect, or another doubt; inactive = no such curve, though single readings can be large; an effect the other way counts as inactive or inconclusive. Potency is read from the fitted curve at half-maximal effect.

SMILES | G9a block | L3MBTL1 inh | Sfp PPTase inh | JMJD2A Tudor inh | BAZ2B inh | HP1b chromo inh
CCN(CC)S(=O)(=O)c1ccc(C(=O)NCCN2C(=O)S/C(=C\c3cccnc3)C2=O)cc1 | ? | 15% | 2% | -15% | 4% | 49%
COc1ccccc1C=NN1CCCCCC1 | . | . | . | 45µM* | . | ?
CN(C)CC1CCCCC1OC(=O)c1ccc(S(=O)(=O)N(C)c2ccccc2)cc1 (stereo not given) | ? | . | 13% | -8% | -2% | 13%
COc1ccc(C[C@H]2CN3C(=NC[C@@H]3Cc3ccccc3)N2C[C@H](C)NC(=O)CCC2CCCCC2)cc1 | -1%[59 µM] | . | -18% | . | -7% | .
COc1ccc(-c2[nH]c(-c3cccc(OC)c3)nc2SCC(=O)NC2CCCC2)cc1 | 79µM*! | -27% | 4% | ? | ? | 18%
N#C/C(=C/c1ccco1)C(N)=S | . | ? | 10µM* | -24% | ? | -1%
O=c1c(-c2cccc([N+](=O)[O-])c2)[n+]([O-])c2ccccc2n1O | ? | . | 0% | 56µM* | ? | -1%
CCN1CCN(S(=O)(=O)c2ccc(Cl)c(C(=O)N(CCc3ccccc3)Cc3ccccc3)c2)CC1 | . | . | . | ? | . | 5%
COc1ccc(C2C(C(N)=O)=C(C)Nc3nc(CCCO)nn32)cc1OC (stereo not given) | -1%[2.33 µM] | . | 3% | -12% | -14% | 15%
COc1cccc(Nc2nc(C#N)nc(NC3CCCC3)n2)c1 | . | . | . | -3% | . | .
Cc1cc([C@](C)(N)C(=O)O)ccc1P(=O)(O)O | . | . | -7% | . | . | .
C=CCSc1nc2sc3c(c2c(=O)n1CC)CCc1ccccc1-3 | ? | 38% | 1.8µM* | ? | 7% | ?
O=C(Nc1ccccc1)c1sc2cc(C(F)(F)F)cnc2c1-c1cccs1 | ? | . | 1% | 28µM* | 3% | 6%
COc1cc(OC)c(-c2nn3c(C4CCCCC4)nnc3s2)cc1OC | 8%[12.7 µM] | -14% | 1% | -29% | -23% | 14%
CC(C)COCC1CC2(CC(C)(c3csc(N)n3)OC2=O)C(=O)O1 (stereo not given) | -9%[59 µM] | 3% | 14% | -12% | -2% | 5%
O=C(Nc1ccc2c(c1)OCO2)[C@@H]1[C@@H]2C(=O)N(C3CCCCC3)C(=O)[C@@H]2C2c3ccccc3C=CN21 (stereo not given in full) | 10µM* | -9% | -12% | . | 3% | .
COc1ccc(-c2coc3cc(OC(C)=O)ccc3c2=S)cc1 | . | . | . | 45µM* | . | ?
CCC(C)NCCOCCOc1ccc(C)cc1Br (stereo not given) | ? | 3% | -19% | 2.5µM* | 56µM* | ?
CC1=NN(c2ccccc2)C(=O)C1N=Nc1ccccc1 (stereo not given) | 0.89µM* | -28% | 18% | ? | 3.2µM* | ?
NCC(=O)NCC(=O)NC[C@H]1O[C@@H](n2cnc3c(N)ncnc32)[C@H](O)[C@@H]1O | . | 10% | . | -17% | . | 26%
O=C(NNc1ccc(Cl)cc1)C1CCC1 | 18µM* | 6% | 12% | -19% | -2% | 53%
Cc1ccc(NS(=O)(=O)c2ccc(Cl)c(C(=O)Nc3cccc(C(=O)O)c3)c2)cc1 | -5% | -5% | 8% | -13% | 0% | 49%
COc1ccc(NC(=O)c2ccc(S(=O)(=O)N(C)c3ccccc3)cc2)cn1 | -19% | . | 12% | -20% | -23% | 9%
C#CCOCCOCCOCCNc1nc(N2CCN(C(=O)[C@H]([C@@H](C)CC)n3cc(CCCCN)nn3)CC2)nc(N2CCN(C(=O)[C@H]([C@@H](C)CC)n3cc(CCCN=C(N)N)nn3)CC2)n1 | -9%[2.33 µM] | -3% | . | -21% | -32% | 16%
CC(=O)N1CCC(=NNc2nc3ccccc3[nH]2)CC1 | 45µM* | . | -60% | 25µM* | 28µM* | ?
SMILES | G9a block | L3MBTL1 inh | Sfp PPTase inh | JMJD2A Tudor inh | BAZ2B inh | HP1b chromo inh
Cc1ccc(NC(=O)c2cc(-c3ccc(C)o3)nc3ccccc23)cc1 | 10µM* | -7% | 10µM* | 79µM* | -4% | -15%
CCC(=O)Nc1nc(C)c(-c2csc(Nc3ccc(C(=O)O)cc3)n2)s1 | 50µM* | . | ? | -24% | -16% | 21%
Cc1ccc(-n2c(C)cc(C=C3C(=O)N(C)C(=O)N(C)C3=O)c2C)cc1 | . | . | . | -10% | . | 6%
CCOc1cccc(C(=O)N(Cc2cccc(F)c2)C2CCS(=O)(=O)C2)c1 (stereo not given) | -5% | . | 8% | -12% | -10% | 22%
COc1ccc(C(=O)N2CCC3(CCCN(C(=O)NC(C)C)C3)CC2)cc1 | -3%[12.7 µM] | . | 13% | . | . | .
Nc1ccc2c(c1)ncn2CCCn1cnc2cc(N)ccc21 | -29%[59 µM] | -2% | 11% | 45µM* | 79µM* | 22%
COc1ccc(C(=O)NCC(=O)N/N=C/c2ccco2)cc1OC | 71µM* | . | 6% | -8% | -8% | 29%
O=C(Nc1nc2c(s1)CN(Cc1ccccc1)CC2)C1CCC1 | 45µM* | -7% | -7% | -23% | ? | 14%
COC(=O)CN1C(=S)N(c2ccc(OC)cc2)C(=O)/C1=C/c1ccc(N2CCOCC2)cc1 | 32µM* | -8%[11.4 µM] | 6% | ? | 28µM* | ?
COc1ccc(NC(=O)c2ccc(Cl)nc2)cc1S(=O)(=O)N1CCOCC1 | -20%[12.7 µM] | -5% | . | -4% | -1% | 24%
COc1cc(/C=C/c2[nH]c(=O)[nH]c(=O)c2[N+](=O)[O-])cc([N+](=O)[O-])c1O | 45µM* | . | -6% | ? | 56µM* | -8%
CCOC(=O)CSc1n[nH]c(=S)s1 | . | 45% | ? | ? | ? | ?
Cc1ccc(C(=O)Nc2ccc(O)c(C(=O)O)c2)o1 | ? | -3%[11.4 µM] | -10% | -19% | -33% | 11%
Cc1cccc(C)c1Nc1c(-c2ccsc2)nc2cccc(C)n12 | ? | . | . | -35% | -21% | -10%
CSc1nc2ccsc2c(=O)n1-c1ccccc1 | -4% | . | 11% | 7% | -4% | 37%
